# In all, about 81,000 sequences were measured (“one-hybrid fitness for binding parS DNA”: median about -0.17, highest 2% from about 0.51 on). Only a selection was taken, and the highest values are over-represented in it overall.
# B1: Caulobacter ParB omega fusion; a variant is named by its letters at X, in order, B8GW30 (parent)
# chain: MESVVVGEPGMSEGRRGLGRGLSALLGEVDAAPAQAPGEQLGGSREAPIEILQRNPDQPRRTFREEDLEDLSNSIREKGVLQPILVRPSPDTAGEYQIVAGERAWRAAQRAGLKTVPIMVRELDDLAVLEIGIIENVQRADLNVLEEALSYKVLMEKFERTQENIAQTIGKSXSHVANXMRLLXLPDEVQSYLVSGELTAXHARAIAAAADPVALAKQIIEGGLSVRETEALARKAPNLSAGKSKGGRPPRVKDTDTQALESDLSSVLGLDVSIDHRGSTGTLTITYATLEQLDDLCNRLTRGI
# Variants of: B1
# Test: one-hybrid fitness for binding parS DNA (scaled: cognate 1, non-cognate 0); higher = stronger binding
# Details: with parS DNA site
# In short: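 Bacterial one-hybrid selection in E. coli USO rpoZ- hisB- pyrF- with a HIS3 reporter carrying the site 19 bp from the promoter, screening Caulobacter ParB libraries with four specificity codons randomised (NNS). Cells grew 48 hours at 37°C on M9-minus-histidine plus 0.1 mM IPTG and 5 mM 3-AT. Plasmids before and after selection were Illumina-sequenced, three replicate libraries pooled, and variants under 10 reads dropped. Fitness is the log change in variant-to-wild-type read ratio, rescaled to cognate 1, non-cognate 0.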
row,Variant,one-hybrid fitness for binding parS DNA
1,MGLC,≤ 0.2
2,GWAG,≤ 0.2
3,KEHC,≤ 0.2
4,RPVT,≤ 0.2
5,RCVT,0.843
6,REVT,≤ 0.2
7,RDVT,≤ 0.2
8,RSVT,0.707
9,CVDQ,≤ 0.2
10,ITTC,≤ 0.2
11,LKCF,≤ 0.2
12,HKKY,≤ 0.2
13,RIPG,0.703
14,RIPF,≤ 0.2
15,RIPR,≤ 0.2
16,RIIG,0.924
17,RIIH,0.233
18,RIIY,0.398
19,DMEL,≤ 0.2
20,CRVS,≤ 0.2
21,QASM,≤ 0.2
22,RYKF,0.257
23,RYKQ,≤ 0.2
24,RYVD,≤ 0.2
25,RYKG,0.91
26,RYVP,≤ 0.2

row,Variant,one-hybrid fitness for binding parS DNA
1,RYVG,0.899
2,VKQG,≤ 0.2
3,RVVK,≤ 0.2
4,RVVG,0.942
5,RVKQ,≤ 0.2
6,RVKM,0.393
7,RVVF,0.22
8,RVKG,0.941
9,QSVI,≤ 0.2
10,DCRY,≤ 0.2
11,LYRG,≤ 0.2
12,QLEI,≤ 0.2
13,RRDP,≤ 0.2
14,RRNN,0.811
15,RRND,≤ 0.2
16,RRDS,0.743
17,RRNP,≤ 0.2
18,RRDN,0.257
19,RRNH,0.256
20,RRDD,≤ 0.2
21,RRNS,0.646
22,MPNM,≤ 0.2
23,LHPH,≤ 0.2
24,GDDG,≤ 0.2
25,QSME,≤ 0.2
26,ACRS,≤ 0.2

row,Variant,one-hybrid fitness for binding parS DNA
1,SHIK,≤ 0.2
2,VLLG,≤ 0.2
3,RFDP,≤ 0.2
4,RFDS,0.954
5,RFNS,0.984
6,RFDN,0.354
7,RFND,≤ 0.2
8,RFNH,≤ 0.2
9,RMAW,0.235
10,WGKS,≤ 0.2
11,RQTE,≤ 0.2
12,NRHC,≤ 0.2
13,RRRT,0.597
14,RRYQ,≤ 0.2
15,RRDF,≤ 0.2
16,RRRK,≤ 0.2
17,RRSQ,≤ 0.2
18,RRST,0.54
19,RRDK,≤ 0.2
20,RRDT,0.648
21,RRYT,0.604
22,RRSK,≤ 0.2
23,RRRR,≤ 0.2
24,RRYF,≤ 0.2
25,SYQG,≤ 0.2
26,LIRC,≤ 0.2

row,Variant,one-hybrid fitness for binding parS DNA
1,MILL,≤ 0.2
2,PRDA,≤ 0.2
3,YSLD,≤ 0.2
4,WHRF,≤ 0.2
5,RRCT,0.587
6,RRLM,≤ 0.2
7,RRGM,0.391
8,RRGK,≤ 0.2
9,RRWM,≤ 0.2
10,RRGT,0.566
11,RRWT,0.682
12,RRLT,0.623
13,RRLQ,≤ 0.2
14,RRCQ,≤ 0.2
15,RRCK,≤ 0.2
16,RRWR,≤ 0.2
17,SPPK,≤ 0.2
18,RSIQ,≤ 0.2
19,YRAT,≤ 0.2
20,EFSC,≤ 0.2
21,DTGT,≤ 0.2
22,LRWE,≤ 0.2
23,AHLK,≤ 0.2
24,MITC,≤ 0.2
25,RRPK,≤ 0.2
26,LTLY,≤ 0.2

row,Variant,one-hybrid fitness for binding parS DNA
1,RRQF,≤ 0.2
2,DRHT,≤ 0.2
3,RRNK,≤ 0.2
4,RRNT,0.565
5,RRQK,≤ 0.2
6,RRQT,0.551
7,RRHT,0.593
8,RRNR,≤ 0.2
9,RRHR,≤ 0.2
10,HISY,≤ 0.2
11,PLCG,≤ 0.2
12,KSHC,≤ 0.2
13,TRTL,≤ 0.2
14,QHPL,≤ 0.2
15,TQMA,≤ 0.2
16,LYGV,≤ 0.2
17,STLG,≤ 0.2
18,RMFF,0.206
19,RMAQ,≤ 0.2
20,RMAY,0.436
21,RMAT,0.913
22,RMFT,0.882
23,RMFM,0.369
24,VYHP,≤ 0.2
25,HINR,≤ 0.2
26,PLDY,≤ 0.2

row,Variant,one-hybrid fitness for binding parS DNA
1,PNDH,≤ 0.2
2,RVVN,0.41
3,RVKS,0.831
4,RVKP,≤ 0.2
5,RVVD,≤ 0.2
6,RVVS,1.03
7,RVKH,≤ 0.2
8,EWSG,≤ 0.2
9,QKNH,≤ 0.2
10,APDA,≤ 0.2
11,DTGA,≤ 0.2
12,DFGA,≤ 0.2
13,PFGA,≤ 0.2
14,RFGA,0.531
15,RCGA,0.653
16,ETGA,≤ 0.2
17,RTGA,0.679
18,RWGA,0.386
19,DMGA,≤ 0.2
20,RMGA,0.573
21,RPGA,≤ 0.2
22,NTKT,≤ 0.2
23,QYPA,≤ 0.2
24,WNKI,≤ 0.2
25,NLGA,≤ 0.2
26,DAGA,≤ 0.2

row,Variant,one-hybrid fitness for binding parS DNA
1,RNGA,0.496
2,DLGA,≤ 0.2
3,RHGA,0.546
4,REGA,≤ 0.2
5,RAGA,0.595
6,RSGA,0.597
7,RLGA,0.617
8,VGER,≤ 0.2
9,ETLC,≤ 0.2
10,ETVR,≤ 0.2
11,LAFP,≤ 0.2
12,GGRS,≤ 0.2
13,KQSE,≤ 0.2
14,PDSM,≤ 0.2
15,LRGD,≤ 0.2
16,RCEC,0.866
17,RLER,≤ 0.2
18,RLEI,≤ 0.2
19,RKEC,0.893
20,RDEC,≤ 0.2
21,RMEC,0.878
22,RMEN,0.369
23,RKEQ,≤ 0.2
24,RLEC,0.947
25,RKEI,≤ 0.2
26,RMEH,≤ 0.2

row,Variant,one-hybrid fitness for binding parS DNA
1,RPEC,≤ 0.2
2,LRQY,≤ 0.2
3,VQGR,≤ 0.2
4,HFMV,≤ 0.2
5,TEEC,≤ 0.2
6,FLDS,≤ 0.2
7,HFDS,≤ 0.2
8,QTWK,≤ 0.2
9,CLLK,≤ 0.2
10,TGRC,≤ 0.2
11,RREC,0.731
12,RHEC,0.851
13,RAEC,0.807
14,RIER,≤ 0.2
15,RIEC,0.791
16,RHEQ,0.223
17,RAER,≤ 0.2
18,RHEF,≤ 0.2
19,RREH,≤ 0.2
20,RAEM,0.246
21,RIEY,0.338
22,RREP,≤ 0.2

# — a collection of fitness landscapes (doi:10.1016/j.celrep.2020.107928)
